Screening data (PubChem)
Compounds with a hit are over-represented: about 5.4% of the library has one in this group of screens.
Exocytosis inh: lytic granule exocytosis inhibition; AID 651702; inhibition, % at 10 µM; TALL-104 LAMP-1 surface exposure, flow cytometry; cells stimulated with thapsigargin and PMA; 360,000 tested, 0.66% active;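 active = inhibition above about 55%, limit read from the data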
JMJD2C inh: inhibitors of human GASC-1 (JMJD2C) demethylase; Q9H3R0; GST-JMJD2C(1-420) H3K9me3 demethylation, DELFIA europium; inhibition, % at 2.35 µM; 330,000 tested, 0.069% active;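 active = more than half of a compound's replicate wells show inhibition beyond 50%, single wells judged on their own value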;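 also: signal counts dimethyl H3K9 product captured on neutravidin plate; 0% = median of DMSO wells and 100% = 0.3 times that DMSO median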
beta cell repl: inducers of beta-cell replication in MIN6 cells. MIN6 cells proliferation, ATPlite luminescence, 48 h; cells starved in 0.2% serum; 100% = growth in 10% serum. proliferation, % at 10 µM. 330,000 tested, 0.29% active. AID 2380;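 active = compounds whose signal lies at least 3.5 SD above the mean of all wells on their plate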;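 also: 0% = DMSO-treated cells in low-serum medium and 100% = 10% serum control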
SMARCA2 activ: increases SMARCA2 function in MMTV reporter cells; MG213 cells, MMTV-luciferase reporter, dexamethasone, overnight; activation, % at 9.1 µM; 370,000 tested, 1% active; in the data active = activation above about 7.8%;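 also: 0% = vehicle wells and 100% = reference activator wells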
PfM18AAP inh-1: PfM18AAP enzyme inhibition; recombinant PfM18AAP, H-Glu-NHMec fluorogenic cleavage; inhibition, % at 7.35 µM; 290,000 tested, 1.2% active; AID 1822;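 active = inhibition above the campaign mean inhibition over all tested compounds plus 3 SD, cut at about 28% in these data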;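 also: 0% = plate median of test compound wells and 100% = 2 mM ZnCl2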
ALR inh: inhibitors of human sulfhydryl oxidase ALR | P55789 | purified ALR, DTT oxidation, H2O2 HRP-luminol luminescence | inhibition, % (no concentration beside the values) | 290,000 tested, 3.8% active;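 active = mean replicate inhibition above about 79%, with every replicate also reaching it, limit read from the data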
Target sequence (P55789 whole entry, looked up): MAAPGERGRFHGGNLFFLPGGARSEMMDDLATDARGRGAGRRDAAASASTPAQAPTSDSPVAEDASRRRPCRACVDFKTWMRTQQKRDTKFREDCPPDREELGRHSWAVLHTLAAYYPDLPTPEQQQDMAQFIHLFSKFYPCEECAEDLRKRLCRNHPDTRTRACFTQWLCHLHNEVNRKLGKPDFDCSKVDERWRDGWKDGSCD
PfM18AAP inh-2: PfM18AAP inhibition, confirmation; shares compounds with PfM18AAP inh-1; recombinant PfM18AAP, H-Glu-NHMec fluorogenic cleavage; inhibition, % at 7.35 µM; 2,400 tested, 28% active; AID 2170;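 active = mean inhibition over replicate wells above the hit cutoff set for the earlier primary screen, cut at about 29% in these data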;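 also: 0% = median of test compound wells and 100% = 2 mM ZnCl2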
CTSL1 confirm: counter-screen for PFM18AAP inhibitors: confirmation of human cathepsin L inhibitors. shares compounds with PfM18AAP inh-1. purified cathepsin L1, Z-Leu-Arg-MCA fluorescence. inhibition, % at 5.96 µM. 2,400 tested, under 10 active. AID 2178;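 active = average inhibition across replicates above the hit cutoff set in the earlier primary screen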;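 also: 0% = median of test compound wells and 100% = Z-Phe-Ala-diazomethylketone 1 µM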
* = called active by the depositor.

COC(=O)/C=C1\OCc2cc(OCc3ccccc3)ccc21 was read as Exocytosis inh 1.9 and SMARCA2 activ -1.0.
CC(=O)Oc1ccc2occ(/C=N/c3cc(=O)[nH]c(=S)[nH]3)c(=O)c2c1 was read as Exocytosis inh -3.0, JMJD2C inh -1.8, beta cell repl -5.5, SMARCA2 activ 1.3, PfM18AAP inh-1 34.9*, ALR inh 21.6, PfM18AAP inh-2 11.4 and CTSL1 confirm -7.5.
`CCCSc1nnc(NC(=O)CSc2sc3c(O)cc(=O)[nH]c3c2C#N)s1` gave Exocytosis inh -3.6, JMJD2C inh -24.3, beta cell repl -0.1, SMARCA2 activ -1.9, PfM18AAP inh-1 26.2 and ALR inh inconclusive.
For Cc1ccc(-c2csc3n[nH]c(=S)n23)cc1 the results were Exocytosis inh -4.9, JMJD2C inh -5.4, beta cell repl -1.9, SMARCA2 activ 0.3, PfM18AAP inh-1 63.4*, ALR inh 97.8*, PfM18AAP inh-2 51.9* and CTSL1 confirm -0.4.
For Oc1ccc(-c2csc(Nc3ncccn3)n2)cc1O the results were Exocytosis inh -0.1, JMJD2C inh 24.8, SMARCA2 activ -0.1, PfM18AAP inh-1 64.7*, PfM18AAP inh-2 53.3* and CTSL1 confirm 0.3.
For Cc1nnc(NNS(=O)(=O)c2ccc(Cl)cc2)[nH]c1=O the results were Exocytosis inh -1.7, JMJD2C inh 1.6, beta cell repl -1.4, SMARCA2 activ -1.6, PfM18AAP inh-1 72.3*, ALR inh 53.1, PfM18AAP inh-2 60.0* and CTSL1 confirm -8.6.
Screening Oc1ccc(/C=N/NC(=S)Nc2cccnc2)c(O)c1O returned Exocytosis inh 10.3, JMJD2C inh -34.7, SMARCA2 activ 0.5, PfM18AAP inh-1 62.1*, PfM18AAP inh-2 34.1* and CTSL1 confirm 1.8.
O=C(CSc1nc2ccccc2o1)NN=C/C=C\c1ccccc1[N+](=O)[O-] was read as SMARCA2 activ 5.7.
Screening Cc1ccc(C(=O)Nn2cnnc2)cc1[N+](=O)[O-] returned Exocytosis inh -5.4, JMJD2C inh 4.9, beta cell repl -0.1, SMARCA2 activ -2.3, PfM18AAP inh-1 42.8*, ALR inh 2.7, PfM18AAP inh-2 38.9* and CTSL1 confirm -4.5.
`CN(C)/C=C/c1oc2ccc(O)cc2c1[N+](=O)[O-]` gave Exocytosis inh 0.1, JMJD2C inh -15.0, beta cell repl -0.6, SMARCA2 activ 0.6, PfM18AAP inh-1 35.8*, ALR inh -1.1, PfM18AAP inh-2 -34.9 and CTSL1 confirm 11.2.
Screening CCCC#Cc1ccc2c(c1)O[C@@H](CN(C)Cc1ccc3c(c1)OCO3)[C@H](C)CN([C@@H](C)CO)S2(=O)=O returned Exocytosis inh 28.8 and SMARCA2 activ -2.0.
Nc1nc2c(ncn2[C@@H]2O[C@H](C(=O)NC3CCCCC3)[C@@H](O)[C@H]2O)c(=O)[nH]1 was read as SMARCA2 activ 3.7.
For C(=N\Nc1ncnc2sc3c(c12)CCC3)/c1ccncc1 the results were Exocytosis inh -1.1, JMJD2C inh -19.2, beta cell repl -0.3, SMARCA2 activ -1.3, PfM18AAP inh-1 48.4*, ALR inh 20.3, PfM18AAP inh-2 -27.4 and CTSL1 confirm 6.5.
For O=C(O)c1ccccc1NS(=O)(=O)c1cccc(-n2sc3ccccc3c2=O)c1 the results were Exocytosis inh 22.0, JMJD2C inh -284.4, beta cell repl -2.6, SMARCA2 activ -2.2, PfM18AAP inh-1 62.4*, ALR inh 98.5*, PfM18AAP inh-2 49.7* and CTSL1 confirm -4.4.
`CC(C)OCCCNC(=S)Nc1ccc(S(N)(=O)=O)cc1` gave Exocytosis inh -2.4, JMJD2C inh 7.0, beta cell repl 0.0, SMARCA2 activ -2.3, PfM18AAP inh-1 48.9*, ALR inh -3.7, PfM18AAP inh-2 11.4 and CTSL1 confirm -2.2.
CCC(=C(c1ccc(O)cc1)c1ccc(OCCN(C)C)cc1)c1ccccc1 was read as Exocytosis inh 0.1 and SMARCA2 activ -2.6.
Screening Cc1nn(C)c(C(=O)N/N=C/c2ccc(Br)cc2)c1Cl returned Exocytosis inh 2.9, JMJD2C inh -10.5, beta cell repl -0.7, SMARCA2 activ -1.3, PfM18AAP inh-1 -10.2 and ALR inh 0.2.
